# Assay results reported in PubChem BioAssay (NCI).
# The panel holds about 79,000 compounds, 15% with a hit somewhere; the sample as a whole holds those more often. Values without a mark were called inactive. Calls of active or inactive are those of the source. Rule as the data show it: active = growth inhibition above about 70%; inactive = the rest.
# Columns and labels:
# [1] = NCI Yeast Anticancer Drug Screen. Data for the rad50 strain (AID 155);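 also: 0% = growth of vehicle-only cultures of the same strain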; settings: S. cerevisiae rad50 strain growth inhibition; at 50.0 µM; stronger effect = higher value
# Outline: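 Inhibition values express reduced yeast growth in compound-treated cultures relative to vehicle-treated controls.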
# [2] = NCI Yeast Anticancer Drug Screen. Data for the mec2-1 strain (AID 157); settings: S. cerevisiae mec2-1 strain, at 50.0 µM, stronger effect = higher value
# Outline: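 Mutant yeast (mec2-1) grown with compound; growth inhibition relative to vehicle control reported.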
# [3] = NCI Yeast Anticancer Drug Screen. Data for the sgs1 mgt1 strain (AID 161);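 also: 0% = growth of cultures given vehicle only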; settings: S. cerevisiae sgs1 mgt1 strain, at 50.0 µM, stronger effect = higher value
# Outline: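 Compounds are added to genetically altered yeast, and growth is compared with cultures given vehicle alone to give percent inhibition.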
# [4] = NCI Yeast Anticancer Drug Screen. Data for the cln2 rad14 strain (AID 165);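 also: 0% = growth equal to vehicle treated cultures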; settings: S. cerevisiae cln2 rad14 strain, at 50.0 µM, stronger effect = higher value
# Outline: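 Readout is yeast growth inhibition versus vehicle-treated controls, using a strain with cln2 and rad14 alterations exposed to compound.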
# [5] = NCI Yeast Anticancer Drug Screen. Data for the bub3 strain (AID 167); settings: S. cerevisiae bub3 mutant strain, at 50.0 µM, stronger effect = higher value
# Outline: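 Steps: expose the mutant yeast strain to compound; grow alongside vehicle-treated cultures; measure growth; express inhibition against the vehicle cultures.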
# [6] = NCI Yeast Anticancer Drug Screen. Data for the mlh1 rad18 strain (AID 175); settings: S. cerevisiae mlh1 rad18 strain growth inhibition; at 50.0 µM; stronger effect = higher value
# Outline: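 Genetically defined yeast (DNA repair-deficient) exposed to compounds; growth inhibition determined relative to vehicle.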
SMILES,growth inhibition [1],growth inhibition [2],growth inhibition [3],growth inhibition [4],growth inhibition [5],growth inhibition [6]
COc1cc(SC)c(OC)cc1C,4.15%,0.65%,-12.4%,-22.4%,-6%,4.85%
C1=CC(=P(c2ccccc2)(c2ccccc2)c2ccccc2)C=C1,20.4%,25.1%,10.4%,38.8%,4.3%,34%
COc1ccc2cc(C(=O)O)ccc2c1OC,1.05%,1.7%,27%,25.1%,-6.3%,-3.85%
CN(C)C1C=CS(=O)(=O)C1 (stereo unspecified),-9.55%,-13.9%,-4.4%,-47.5%,0.95%,-4.95%
CCOC(=O)SC1=NC(C)=CC(C)(C)S1,2.4%,6.55%,18.6%,-10.9%,-3.7%,-4.7%
Cc1cccc(C)c1NC(=O)C(=O)/C(=C(\N)c1ccccc1)c1ccccc1,-14.3%,-9.5%,-15.2%,29.8%,10.2%,-9.15%
O=C(CN1CCOCC1)Nc1cccc(Cl)c1,0.5%,-20.1%,-2.6%,-14.8%,58.3%,-29.1%
CC(C)(C)/C=C/N=NNc1ccccc1C(=O)NC(C)(C)C,9.5%,0.2%,1.8%,-54.5%,-2%,12.1%
CCCCCCCC[N+](C)([O-])CCCCCC[N+](C)([O-])CCCCCCCC (stereo unspecified),63.6%,25.2%,69.8%,66.8%,5.85%,76.2% (active)
CC1=Nc2c(C#N)ncn2N=C(C)C1,31.9%,0.25%,17.5%,41.4%,28.8%,-19.1%
O=C1NC(=O)c2c1c1cnn(-c3ccccc3)c1n1cccc21,15.1%,4.35%,25.2%,-67%,1.2%,17.7%
CCN(CC)C(=S)N1CCCCC1,10.2%,-14.6%,-14.2%,-65.4%,-15.9%,-7.25%
Cc1ccc(N=NN(C)C)cc1NC(=O)NCC(=O)OC(C)(C)C,4.7%,8.7%,4.95%,-31.6%,7.25%,7.8%
COc1ccc(C(O)S(=O)(=O)O)cc1 (stereo unspecified),-1.1%,-13.9%,-9.9%,-6.75%,-22.1%,1.2%
CN(C)CCN(C=O)CCN(C)C,9.85%,3.95%,4.5%,-9.1%,0.6%,-0.2%
COc1ccc(N2C=Nn3c(nc4sc5c(c4c3=O)CCCC5)C2)cc1,9.55%,4.2%,0.35%,-1.9%,4.25%,-24.4%
C/C(=C1/CCOC1=O)c1cccc(/C(C)=C2\CCOC2=O)c1,3.9%,3.55%,-3.05%,-29.4%,5.35%,2.75%
Cc1cc(C)c(Br)c(C)c1,1.55%,0.45%,-2%,-20.2%,-4.95%,-12.7%
CC1CN(C(=S)Nc2ccccc2)C(C)CN1CCO (stereo unspecified),58.5%,1.6%,14.2%,-39%,-3.9%,16.6%
Cc1c(Cl)c2ccc(N(C)C)cc2[nH]c1=O,-2.9%,0.45%,-0.1%,-6.35%,11.2%,7.65%
CCOc1cccc(N(CC)CC)c1,33.9%,2.05%,-20%,-64.5%,-14.2%,13.4%

SMILES,growth inhibition [1],growth inhibition [2],growth inhibition [3],growth inhibition [4],growth inhibition [5],growth inhibition [6]
Oc1c(Cl)cc(Cl)cc1C1N2CCCCC2C2c3cccn3-c3ccccc3N21 (stereo unspecified),22.4%,5.4%,18.3%,14.2%,21.2%,-30.6%
CC(=O)N(C)CCCCCCN(C)C(C)=O,8.95%,8.05%,10.7%,3.05%,7.2%,9.35%
CCC(=O)Nc1cccc(OC(=O)NC2CCCCC2)c1,1.35%,13.1%,16.2%,1.3%,20.2%,11.1%
COc1ccccc1NC(=O)C1=C(C)NC(C)=C(C(=O)Nc2ccccc2OC)C1c1ccccc1OC,15.2%,-6.65%,-26.8%,17.1%,0.35%,1.85%
CC(C)(C)c1ccc(OCCCl)c(Cl)c1,2.35%,-2.45%,33.7%,-41.9%,0.75%,6.3%
CSCCCC(N)=O,1.85%,-11.3%,-1.5%,0.7%,-10.2%,3.9%
OC(NN=C1CCCC1)(C(F)(F)Cl)C(F)(F)Cl,-12.9%,-19.9%,-4.45%,-25.3%,-14.2%,9.15%
CCN(CC)c1ccc(N=C2C=C(C(=O)Nc3ccc(S(C)(=O)=O)cc3)C(=O)c3ccccc32)c(C)c1,-15.8%,-29.5%,2.55%,6.6%,-4.2%,-17.2%
O=C1C=CC2CCC1C2 (stereo unspecified),24.8%,-6.25%,-20.5%,26.6%,-38.8%,-29.3%
COC1Cc2c(C)c(OC(C)=O)c3cccnc3c2O1 (stereo unspecified),18.6%,-17.4%,10.8%,18.6%,4.25%,5.65%
COc1ccc(C)cc1NC(=S)NC(=O)c1ccc(Cl)cc1Cl,1.7%,13.7%,8.15%,-12.6%,4.7%,0.75%
CC1CC(C)C2=NOS3=C2C1=NO3 (stereo unspecified),43.3%,16.6%,36.1%,21.4%,28.4%,22.9%
COC(=O)C(=O)C(C(=O)C1=NS(=O)(=O)c2cc(S(N)(=O)=O)c(Cl)cc2N1)c1nc2ccc(C(=O)c3ccccc3)cc2[nH]c1=O (stereo unspecified),-9.7%,-18.1%,-18%,6%,-19.9%,-19.2%
O=C1C(Cl)C(c2ccccc2O)N1n1cnc2ccccc2c1=O (stereo unspecified),-29.4%,8.9%,-12.5%,-9.5%,-7.8%,-16.2%
c1cc(-c2cn3c(n2)SCC3)ccn1,15.5%,5.9%,-12.8%,7.8%,25.2%,19.9%
CC(=O)O[C@H]1C(=O)[C@]2(C)[C@@H](OC(=O)OCCC(O)CO)C[C@H]3OC[C@@]3(OC(C)=O)[C@H]2[C@H](OC(=O)c2ccccc2)[C@]2(O)C[C@H](OC(=O)[C@H](O)[C@@H](NC(=O)c3ccccc3)c3ccccc3)C(C)=C1C2(C)C (stereo partly specified),1.65%,-7.2%,2.25%,3.95%,-19.2%,-0.35%
Cc1ccc(S(=O)(=O)/C(C#N)=C/n2c(=S)[nH]c3ccc([N+](=O)[O-])cc32)cc1,-14.3%,-21.1%,-9.05%,-3.25%,-10.6%,3.3%
Cc1ccc(NC(Nc2ccc(C)c(Cl)c2)C(Cl)(Cl)Cl)cc1Cl,9.65%,-24%,-5.7%,-7.7%,5.75%,-15.3%
CN1CCC=C(COC(=O)C(C)(C)C)C1,1.8%,4.9%,-10.9%,7.45%,5.45%,18.4%
CC(OS(C)(=O)=O)C(C)OS(C)(=O)=O (stereo unspecified),2.4%,-9.35%,-11.7%,-10.4%,0.95%,-19.6%
